# Laboratory results: PubChem BioAssay AID1878 (Sanford-Burnham Center for Chemical Genomics, 2009)
# Out of some 1,000 compounds screened, about 200 (20%) were called active. Not all results are given here. Entries with a potency or affinity are not part of this list. A number with no mark means an inactive call. No stated cut-off is given here; in the data, active means inhibition above about 55%; inactive means the rest.
# Target: Dual specificity protein phosphatase 3 (Homo sapiens) (UniProt P51452)
# Assay: VHR1 phosphatase inhibitors, biochemical (AID 1878)
# Details: recombinant VHR phosphatase, fluorogenic substrate; at 13.3 µM; hits give high values
# Chain of Dual specificity protein phosphatase 3 (Homo sapiens) (P51452 whole entry, looked up): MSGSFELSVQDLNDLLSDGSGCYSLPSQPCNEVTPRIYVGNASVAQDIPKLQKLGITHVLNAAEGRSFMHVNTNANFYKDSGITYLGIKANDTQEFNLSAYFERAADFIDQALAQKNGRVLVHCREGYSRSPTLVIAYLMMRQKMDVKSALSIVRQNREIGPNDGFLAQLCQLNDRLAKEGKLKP
row,SMILES,inhibition
1,Cc1ccc(NC(=O)Cn2c(O)c(N=NC(N)=S)c3ccccc32)cc1,9.9%
2,COc1ccc(S(=O)(=O)NCC2CCCN(Cc3cn(C)nc3C)C2)cc1 (configuration not stated),0.5%
3,CC(C)c1nn2c(=O)cc(COc3cccc(NC(=O)c4ccco4)c3)nc2s1,10.3%
4,CN(C)CCN(CC1CCCN(Cc2ccccc2F)C1)C(=O)Cc1ccccc1F (configuration not stated),-15.2%
5,CCOc1cc2[nH]c(=S)n(Cc3ccc(C(=O)NCCCOC)cc3)c(=O)c2cc1OCC,11.5%
6,COc1cccc(NC(=O)NCCN2CCCCC2)c1,-15.8%
7,CC1=C(C(=O)OC(C)C)C(c2ccc3c(c2)OCO3)NC(=O)N1 (configuration not stated),-7.6%
8,O=C1CCCN1CCC(=O)N1CCCC(CO)(Cc2ccccc2)C1 (configuration not stated),26.9%
9,Nc1cc(=O)[nH]c(SCCSc2ccc(F)cc2)n1,-2.2%
10,CC(=O)c1ccc(NC(=O)CCn2c(=S)oc3ccccc32)cc1,40.7%
11,CC(C)c1ccc(NS(=O)(=O)c2cccc3cccnc23)cc1,-1%
12,CCCN1CCN(CCCNC(=O)c2ccc(CS(=O)c3ccccc3C)o2)CC1 (configuration not stated),1.2%
13,Cc1ccc(NC(=O)COc2cccc(/C=C3\SC(=S)N(CCC(=O)O)C3=O)c2)cc1Cl,79.2% (active)
14,O=C(Nc1nnc(SCc2c(Cl)cccc2Cl)s1)c1ccc2ncsc2c1,66.9% (active)
15,COc1cc(N=Cc2c(CO)cnc(C)c2O)cc(OC)c1OC,-8.3%
16,CCc1ccc(/C=C2/SC(=S)N(CCC(=O)Nc3ccc(C(=O)O)cc3)C2=O)cc1,87.1% (active)
17,CCC1CN(C(=O)NCc2ccc(F)cc2)c2ccccc2O1 (configuration not stated),7.8%
18,COC(=O)C1=CN(Cc2ccc(OC)cc2)C=C(C(=O)OC)C1c1ccc(O)c(OC)c1,8.4%
19,Cc1ccc(CSc2nnc(-c3ccco3)n2N)cc1,3.5%
20,COc1ccc(Cc2nnc(NC(=O)c3ccco3)s2)cc1,-10%
21,COc1ccc(C(CC(=O)Nc2ccccn2)N2Cc3ccccc3C2=O)cc1 (configuration not stated),2.3%
22,Cc1ccccc1S(=O)(=O)Cc1ccc(C(=O)NCCCN2CCCC2)o1,-7.1%
23,CNC1(C(N)=O)CCNCC1,-8.1%

row,SMILES,inhibition
1,CC(C)(C)c1ccc(O)c(N=Cc2c(O)ccc3ccccc23)c1,-0.4%
2,Cc1ccc(-c2[nH]ncc2C(=O)c2ccccc2C)c(O)c1,-9%
3,CC1CCCN(CCCNC(=O)C2CCN(S(=O)(=O)N3CCC4(CC3)OCCO4)CC2)C1 (configuration not stated),2.1%
4,Cc1ccc(NC(=O)COC(=O)c2nn(C)cc2Cl)cc1,-0.7%
5,CCc1ccc2nc(NC(=O)c3ccc4c(=O)[nH]c(CN5CCOCC5)nc4c3)sc2c1,66.5% (active)
6,COc1ccccc1NS(=O)(=O)c1ccc2oc(SC)nc2c1,-3.1%
7,CC(=O)COC(=O)C1=NN(c2ccccc2)C(=O)CC1,8.8%
8,c1ccc(-c2cc(-c3ccccc3)[n+](-c3ccccc3)c(-c3ccccc3)c2)cc1,-14.8%
9,Cc1c(NC(=O)c2ccc(Cl)c(S(=O)(=O)N3CCCCC3)c2)c(=O)n(-c2ccccc2)n1C,-10.6%
10,CC(Cc1ccccc1)N1C(=O)c2ccccc2C1=O (configuration not stated),-2.4%
11,Cc1ccc(NC(=O)CN2C(=O)S/C(=C\c3ccc(-c4cccc(C(=O)O)c4C)o3)C2=O)cc1C,84.7% (active)
12,O=C(Cn1nc(-c2ccccc2)ccc1=O)N1CCCCC1,-1.1%
13,C=CCN1C(=O)C2(OCCO2)c2cc(C)ccc21,-6.3%
14,CCN(Cc1ccc(NC(C)=O)cc1)CC1CCCN(CCc2cccc(F)c2)C1 (configuration not stated),6.3%
15,O=C(Nc1cccc(O)c1)C1CC(c2cccc(Br)c2)=NO1 (configuration not stated),6.5%
16,CCCOc1ccc(-c2c(C(=O)N/N=C/c3cccnc3)nnn2-c2nonc2N)cc1,96.5% (active)
17,Cc1cc(C)c(S(=O)(=O)Cc2ccccc2)c(Cl)n1,7.3%
18,C=CCc1cc(Cl)ccc1OCCOCCNC(C)(C)C,-15%
19,O=[N+]([O-])CC(c1ccc(F)cc1)c1c[nH]c2ccccc12 (configuration not stated),-0.1%
20,COc1ccc(-c2n[nH]c3c2CN(C(=O)c2ccc(OC)c(OC)c2)CC3)cc1,-2.9%
21,Cc1ccccc1NC(=O)CN1C(=O)N/C(=C\c2ccccc2OCc2ccc(C(=O)O)cc2)C1=O,84.1% (active)
22,CCOc1ccccc1N(C(=O)c1ccco1)C(C(=O)NC1CCCC1)c1cccs1 (configuration not stated),14.1%
23,COc1ccc(CCNC(=O)CCNC(=O)N2CC(=O)Nc3ccccc32)cc1,13.9%

row,SMILES,inhibition
1,COc1cc(CCNC(=O)c2ccccc2NC(=O)C2=C(C)OCCS2)cc(OC)c1OC,-10.3%
2,COc1ccccc1-c1cc(C(=O)Nc2cccnc2Cl)no1,12.2%
3,Nc1ccc(C(=O)N(CCO)CCO)cc1,4.4%
4,C/C(=N\NC(=O)C(=O)Nc1ccc(C)c(Cl)c1)c1ccncc1,91.6% (active)
5,C/C(=N\NC(=O)c1cc(O)cc(O)c1)c1ccc(NC(=O)Cc2ccccc2)cc1,96.6% (active)
6,Cc1ccc(NC(=O)NN2CCN(C)CC2)cc1C,-0.5%
7,CCOc1ccc(C(=O)N2CCC3(CC2)NCCc2[nH]cnc23)cc1,-8.9%
8,N#Cc1c(-c2cccs2)nc(SCC(=O)c2ccc(Br)cc2)[nH]c1=O,95.4% (active)
9,NC(=O)C(c1ccccc1)c1ccc(C(=O)c2ccccc2)cc1 (configuration not stated),-3.2%
10,Cc1ccc(OCCCCN2CCCCC2)c(C)c1,5.4%
11,CN1CCN(Cc2nc3ccccc3n2C)CC1CCO (configuration not stated),-0.8%
12,Clc1ccc2ccc3cccnc3c2n1,-16.7%
13,COC(=O)c1cccc(CSC(=S)N2CCCC2)c1,-7.9%
14,NS(=O)(=O)c1ccc(NC(=O)c2cccc(N3C(=O)c4ccccc4C3=O)c2)cc1,93.1% (active)
15,CC(C)(C)NC(=S)N1CCC(C(=O)c2ccc(F)cc2)CC1,-7.6%
16,Cc1cc(N2CCN(c3ncccn3)CC2)nc2c(C)cccc12,3.7%
17,Cc1sc2ncn(CC(=O)N3CCCC(C)C3)c(=O)c2c1S(=O)(=O)N1CCCCC1 (configuration not stated),7.1%
18,O=C(Cn1cncn1)N/N=C/c1ccccc1Cl,-4.5%
19,CCCCCC#CCC#CCC#CCC#CCCCC(=O)O,94.6% (active)
20,CCOc1cccc(CN2CCCC(N3CCc4ccccc4C3)C2)c1O (configuration not stated),-11%
21,COc1cc(/C=N/NC(=O)c2ccc3c(c2)OCO3)ccc1O,-2%
22,Cc1cccc(NC(=O)Cc2nnc(NC(=O)Nc3ccccc3F)s2)c1,16.3%
23,Cc1ccc(N(C(=O)c2snc(C(N)=O)c2N)C(CC(C)C)C(=O)NC2CCCC2)cc1 (configuration not stated),0.9%

row,SMILES,inhibition
1,CC1CCCCN1C(=O)CCC(=O)Nc1nnc(C2CCCCC2)s1 (configuration not stated),-7.6%
2,CC(C(=O)O)N1C(=O)/C(=C/C=C/c2ccco2)SC1=S (configuration not stated),97.9% (active)
3,Cc1ccc(C)c(N(CC(=O)NC2CCCC2)C(=O)CNC(=O)c2cccs2)c1,-6.9%
4,C[C@]1(CO)CCC[C@@]2(C)C1CC[C@@H](CO)[C@@H]2CCc1ccoc1 (some centres not stated),-0.3%
5,CCOc1ccc(CNS(=O)(=O)c2cc(CN3C(=O)c4cccnc4C3=O)ccc2OC)cc1,-2.7%
6,Cc1cccc(NC(=O)c2cc3c(=O)n4ccccc4nc3s2)c1,93.3% (active)
7,O=C(Nc1ccnn1C1CCN(C2CCCC2)CC1)c1ccccc1,-11.4%
8,CCOC(=O)C1CCCN(CC(=O)Nc2nccs2)C1 (configuration not stated),23.9%
9,CC(=O)c1ccc(NC(=O)c2ccc3nc(-c4ccco4)c(-c4ccco4)nc3c2)cc1,92.7% (active)
10,Cn1c(=O)c(=O)n(C)c2cc(N3CCOCC3)c(NS(=O)(=O)c3ccc(F)c(Cl)c3)cc21,-2.4%
11,CC(=O)c1ccc(NC(=O)CSc2nc(C)cc(C)c2C(N)=O)cc1,-9.9%
12,CC1=C(C(=O)Nc2cccc(C(=O)N3CCC(C(N)=O)CC3)c2)SCCO1,4.8%
13,O=C(N=C1SC2CS(=O)(=O)CC2N1c1ccc(F)cc1F)C1CC1 (configuration not stated),-8.3%
14,CC(=O)Nc1cccc(C(=O)NC(C)c2ccc(-n3ccnc3)cc2)c1 (configuration not stated),1.8%
15,O=C(COc1ccccc1)Nc1ccncc1Cl,8.7%
16,CC1(C)CC(NC(=S)Nc2ccc(S(N)(=O)=O)cc2)CC(C)(C)N1,58.2% (active)
17,O=C(Nc1cccc(Cl)c1)OCCOc1ccccc1,-0.9%
18,COc1ccc(Nc2ccc([N+](=O)[O-])cn2)cc1,-0.2%
19,CSc1sccc1/C=C(/C#N)C(=O)c1ccco1,28.9%
20,COc1ccc(OC)c(NC(=O)CCN2CCN(c3ccccc3OC)CC2)c1,6.9%
21,CC(=O)/C=C\c1cn(-c2ncc(C(F)(F)F)cc2Cl)c2ccccc12,-0.4%
22,N#Cc1nc(-c2ccc(OCc3ccc(Cl)cc3)cc2)oc1N1CCC(C(N)=O)CC1,93.5% (active)
23,Cn1cc(Cl)c(C(=O)Nc2nccs2)n1,25.2%
